From PubChem BioAssay AID652134 (The Scripps Research Institute Molecular Screening Center, 2013) come the findings set out here.

About 2,100 (88%) of roughly 2,400 compounds were called active.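 Rule for the calls: active = inhibition above the average of every tested compound plus 3 SD (cut at about 3.8% in these data); inactive = the rest.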 So high a share suggests a set chosen from earlier hits. These entries were drawn from the full list.

The target of this experiment is Nuclear receptor subfamily 0 group B member 1 (Homo sapiens) (UniProt P51843). Nature of the experiment: NR0B1 repressor blockers, StAR reporter readout – cell-based, luminescence, HEK293T, full-length DAX-1, SF-1 activated StAR promoter, confirmation (AID 652134).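 Note: 0% = DAX-1 cells with DMSO and 100% = no DAX-1 control cells with DMSO; active compounds raise luminescence by relieving repression of the StAR reporter.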 Particulars: HEK293T StAR-promoter luciferase reporter, SF-1/DAX-1 repression; at 6.8 µM; hits give high values.
Sequence of Nuclear receptor subfamily 0 group B member 1 (Homo sapiens) (P51843 whole entry, looked up): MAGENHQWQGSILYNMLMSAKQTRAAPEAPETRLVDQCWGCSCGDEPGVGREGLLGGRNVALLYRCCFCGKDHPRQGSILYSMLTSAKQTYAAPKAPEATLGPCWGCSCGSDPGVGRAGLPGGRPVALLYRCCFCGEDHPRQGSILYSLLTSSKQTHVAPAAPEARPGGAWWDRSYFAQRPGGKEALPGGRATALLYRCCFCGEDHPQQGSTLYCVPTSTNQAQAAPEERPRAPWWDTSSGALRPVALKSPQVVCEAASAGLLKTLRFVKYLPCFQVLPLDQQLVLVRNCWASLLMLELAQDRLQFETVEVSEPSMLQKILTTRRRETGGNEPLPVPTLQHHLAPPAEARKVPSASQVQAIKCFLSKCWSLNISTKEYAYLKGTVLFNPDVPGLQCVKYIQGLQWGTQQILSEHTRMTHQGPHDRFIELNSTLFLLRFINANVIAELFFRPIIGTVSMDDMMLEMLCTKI
On to `COc1ccc(/C=C/C(=O)Nc2ccc(C34CC5CC(CC(O)(C5)C3)C4)cc2)cc1OC`, for which the inhibition was 4.27% (active).

For the molecule `COc1ccc(-c2cn3ccsc3n2)cc1`, the inhibition was 12.2% (active).

`COc1ccc(CCNC(=O)COC(=O)Cc2ccccc2F)cc1`: the inhibition is 0.17% (inactive).

Consider `O=C(NC(=S)NC1CCCCC1)c1ccc(Cl)cc1`, for which the inhibition is 6.95% (active).

Consider `O=C(Nc1ncccc1O)c1ccc(S(=O)(=O)N2CCCCCC2)cc1`, for which the inhibition was 7.57% (active).

For the molecule `Cc1ccc(N/C=C/C(=O)c2ccccc2)cc1C`, the inhibition was 10.3% (active).

`Cc1ccnc(NC(=O)CCNS(=O)(=O)c2ccc(C)c(C)c2)c1`: the inhibition is 14% (active).

With `COC(=O)c1sc(NC(=O)c2ccc(OC)cc2OC)nc1C`, the inhibition is 13.9% (active).

On to `CCCOc1ccc(C(=O)NCCc2ccccc2)cc1`, for which the inhibition is 11.2% (active).

Take `O=C(CSc1cccc[n+]1[O-])c1ccc(-c2ccccc2)cc1`: the inhibition was 3.72% (active).

For `Clc1ccc(Nc2nc(-c3cccs3)cs2)nc1`, the inhibition is 13.8% (active).

For `O=C(N/N=C\C1CC=CCC1)c1ccc(Br)o1` (stereo unspecified), the inhibition is 0.48% (inactive).

For `O=C(c1cnn2ccccc12)N1CCc2ccccc21`, the inhibition was 9.73% (active).

As for `Cc1cc(OCc2cc(C(=O)NCc3cc(C(C)C)no3)no2)cc(C)c1Cl`, the inhibition is 6.04% (active).

For the molecule `O=C(O)c1ccc(N/N=C/c2cn(-c3ccccc3)nc2-c2cccs2)cc1`, the inhibition was 12.7% (active).

For the molecule `Cc1nc2cc(NC(=O)Nc3cccc(F)c3)ccc2n1C`, the inhibition was 15.5% (active).

On to `CN1OC[C@@H]2CN[C@H](c3ccc(-c4ccccc4)cc3)C[C@@H]21`, for which the inhibition was 8.84% (active).

For the molecule `c1ccc2[nH]c(-c3nc4ccccc4[nH]3)nc2c1`, the inhibition was 11.3% (active).

Regarding `CC(C)Cc1cc(C(=O)NCCc2ccccc2)no1`, the inhibition was 8.87% (active).

For `O=C(c1cnn(-c2ccc(Cl)cc2)c1)c1ccccc1O`, the inhibition was 11.7% (active).

`Cn1ccnc1SCC(=O)Nc1ccc2c(c1)OCCO2`: the inhibition is 10.6% (active).

With `Cc1ccccc1Nc1nc(N)nc(CSc2ccccc2)n1`, the inhibition is 19.3% (active).

As to `COc1cccc(/C=C/C(=O)Nc2ccc3c(c2)OCCO3)c1`, the inhibition is 3.84% (active).

Consider `Cc1ccccc1OCC(=O)Nc1ccc2c(c1)ncn2C`, for which the inhibition was 8.73% (active).

For the molecule `CC(=O)Nc1cccc(C(=O)OCC(=O)c2ccc3c(c2)OCO3)c1`, the inhibition was 14.1% (active).

Regarding `CCc1ccc(NC(=O)N2CCc3ccccc3C2)cc1`, the inhibition is 5.01% (active).

Take `CCN(CC(=O)Nc1c(F)cccc1F)C(=O)c1cnc(C)cn1`: the inhibition is 0.35% (inactive).

`COc1ccc(Nc2ncc(F)c(N3CCOCC3)n2)cc1`: the inhibition was 11.3% (active).

`Nc1ccc(C(=O)Nc2ccccc2N)cc1`: the inhibition is 94.3% (active).

With `Nc1ccc2nn(-c3ccc(Cl)cc3)nc2c1`, the inhibition is 15.9% (active).

Regarding `CNCC(O)c1ccc(O)c(O)c1` (stereo unspecified), the inhibition was 3.72% (active).

In the case of `O=C(NCCOc1ccccc1)c1ccccc1F`, the inhibition is 13.3% (active).

Regarding `O=c1oc(/C=C/c2ccccc2)nc2ccccc12`, the inhibition was 11.2% (active).

`COc1ccc2nc(SCc3ccccc3)nc(C)c2c1`: the inhibition is 20.3% (active).

On to `NS(=O)(=O)c1ccc2nc(NC(=O)C3=COCCO3)sc2c1`, for which the inhibition is 9.88% (active).

Regarding `COc1ccccc1-c1cc(C(=O)N2CCCCC2)no1`, the inhibition is 13.3% (active).

As to `CCC(=O)Nc1ccc(-c2ccc(N3CCCCC3)nn2)cc1`, the inhibition was 3.57% (inactive).

`OC(c1ccccc1)c1nc(-c2cnc3ccccc3c2)cs1` (stereo unspecified): the inhibition is 13% (active).

With `O=C(Nc1ccc2ccccc2c1[N+](=O)[O-])c1ccccc1`, the inhibition is 8.86% (active).

`Nc1c(C(=O)Nc2ccc3c(c2)OCCO3)nnn1Cc1ccccc1`: the inhibition is 12.5% (active).

Consider `COc1cc(/C=N/O)ccc1OCc1ccc([N+](=O)[O-])cc1`, for which the inhibition is 11.6% (active).

Consider `O=C1C(C=NCC2CCCO2)=C(O)c2ccccc21` (stereo unspecified), for which the inhibition is 7.49% (active).

Regarding `O=C(c1cc(-c2cccs2)on1)N1CCCCC1`, the inhibition was 12.9% (active).

For the molecule `CC1CCN(CCCNC(=O)CN2C(=O)CSc3ccc(S(=O)(=O)N4CCCCC4)cc32)CC1`, the inhibition is 2.3% (inactive).

Consider `O=C(NCCc1c[nH]c2ccccc12)c1cc2ccccc2oc1=O`, for which the inhibition was 10.1% (active).

As for `Cc1ccc(-c2nc3ccc(Br)cn3c2Cc2ccccc2C(F)(F)F)cc1`, the inhibition was 5.68% (active).

For `CC(=O)Nc1cccc(-c2csc(Nc3cccc(C)n3)n2)c1`, the inhibition is 10.7% (active).

In the case of `O=C(Nc1ccn(Cc2ccccc2)n1)c1n[nH]c([N+](=O)[O-])c1Cl`, the inhibition is 10.4% (active).

Turning to `O=[N+]([O-])c1ccc2oc(-c3cccc(O)c3)nc2c1`, the inhibition was 10.7% (active).

As for `Cc1ccc(C(=O)NNC(=O)c2ccc3c(c2)OCCO3)cc1`, the inhibition is 3.83% (active).

Take `O=C(c1cc(-c2ccccc2O)on1)N1CCCC1`: the inhibition is 11.2% (active).

As for `COc1ccc(-c2csc(-c3cccs3)n2)cc1OC`, the inhibition is 10.7% (active).

With `O=C(NCCc1ccc(F)cc1)c1ccc2nccnc2c1`, the inhibition is 12.4% (active).

Consider `COc1ccc(C(=O)NCC[N+](C)(C)C)cc1`, for which the inhibition was 1.64% (inactive).

With `Cc1nn(-c2ccc([N+](=O)[O-])cc2)c(N)c1-c1ccccc1`, the inhibition was 15.1% (active).

`Fc1ccc2cnc(-c3ccccc3)cc2c1`: the inhibition was 6.65% (active).

For `O=C(Nc1ccc2c(c1)CCC2)c1ccc(Br)s1`, the inhibition is 15.1% (active).

In the case of `CC(C)(O)C#Cc1ccc(CNC[C@H]2O[C@@H](n3cnc4c(=O)[nH]c(N)nc43)[C@H](O)[C@@H]2O)s1`, the inhibition was -1.28% (inactive).

For `CC(C)c1ccc(Nc2nnc(SCC(=O)c3nnc(-c4ccccc4)o3)s2)cc1`, the inhibition was 7.92% (active).

In the case of `Cc1ccc(S(=O)Cc2ccc(C(=O)N3CCN(C4CCCCC4)CC3)o2)cc1` (stereo unspecified), the inhibition is 5.33% (active).

Consider `C/C(=N\NC(=O)c1ccccc1F)c1ccccn1`, for which the inhibition is -7.54% (inactive).

For the molecule `COc1ccc(OCc2cc(C(=O)N3CCCC3)no2)c2ccccc12`, the inhibition was 6.33% (active).

Consider `Brc1ccc2nc(N3CCCC3)sc2c1`, for which the inhibition was 7.35% (active).

In the case of `CN1CCN(C(=O)c2ccc(-c3ccc(Br)cc3)o2)CC1`, the inhibition is 6.02% (active).

Regarding `CC[C@]1(O)C[C@@H]2CN(CCc3c([nH]c4ccccc34)[C@@](C(=O)OC)(c3cc4c(cc3OC)N(C)[C@H]3[C@@](O)(C(=O)OC)[C@H](OC(C)=O)[C@]5(CC)C=CCN6CC[C@]43[C@@H]65)C2)C1`, the inhibition was 19.4% (active).

For the molecule `CN1CCN(c2ccc(NC(=O)c3ccc4c(c3)OCCO4)cc2Cl)CC1`, the inhibition was 6.62% (active).

Turning to `c1ccc(Cc2c(-c3ccco3)nc3c4ccccc4ccn23)cc1`, the inhibition was 12.1% (active).

With `COc1ccccc1CCC(=O)OCC(=O)N1CCN(S(=O)(=O)c2ccc(C)cc2C)CC1`, the inhibition is 1.66% (inactive).

For `O=C(O)c1cccc(N=NN2CCCCCC2)c1`, the inhibition was 15% (active).

As for `S=C(c1ccc(-c2ccccc2)o1)N1CCCCC1`, the inhibition is 11% (active).

Take `CN(C(=O)c1cc2c(=O)n3ccccc3nc2s1)C1CCCCC1`: the inhibition is 9.28% (active).

As to `CCSc1nnc(NC(=O)c2ccc(C)cc2)s1`, the inhibition was 10% (active).

Consider `O=C(Nc1ccc(Cl)c(Cl)c1)c1ccccc1NC(=O)C1CC=CCC1C(=O)O` (stereo unspecified), for which the inhibition is 7.46% (active).

Turning to `COc1cc(OC)c(C(=O)NNC(=O)c2ccc(NS(=O)(=O)c3cccs3)cc2)cc1OC`, the inhibition was 1.04% (inactive).

As for `CCCc1cc(C(=O)Nc2ccc(Cl)cn2)cs1`, the inhibition was 8.76% (active).

Consider `O=C(Nc1ccccc1)c1ccc2c(c1)OCCCO2`, for which the inhibition is 15.6% (active).

On to `CC(C)c1ccc(C=NNc2ccc([N+](=O)[O-])cn2)cc1`, for which the inhibition was 14.9% (active).

Regarding `COc1ccc(-c2csc(Nc3ccccn3)n2)cc1`, the inhibition is 12.8% (active).

As for `Cc1sc(NC(=O)c2ccc3ncsc3c2)c(C(N)=O)c1C`, the inhibition was 14.4% (active).

For `COc1ccc2nc(-c3ccccn3)ccc2c1`, the inhibition was 12.2% (active).

For the molecule `CC(C)(C)c1csc(NC2=NS(=O)(=O)c3ccccc32)n1`, the inhibition was 11.5% (active).

For `COC(=O)Nc1nc2ccc(C(=O)C3CC3)cc2[nH]1`, the inhibition was 17.1% (active).

For the molecule `O=C(Nc1ncccc1O)c1ccc(C(=O)c2ccccc2)cc1`, the inhibition is 51.3% (active).

On to `COc1ccccc1Cc1c(-c2ccc(F)cc2)nc2ccc(C)cn12`, for which the inhibition is 4.48% (active).

For the molecule `CC(Oc1ccccc1[N+](=O)[O-])C(=O)N/N=C/c1ccoc1` (stereo unspecified), the inhibition was 1.13% (inactive).

For `CCCNC(=O)C1CC(=O)N(c2ccc(OCc3ccccc3)cc2)C1` (stereo unspecified), the inhibition was 14.4% (active).

Consider `Cc1ccc(-c2nc3ccccc3[nH]2)cc1N`, for which the inhibition is 11.7% (active).

As to `O=C(NCC1(N2CCCCC2)CCCCC1)c1ccc(NS(=O)(=O)c2ccc(F)cc2)cc1`, the inhibition was 9.71% (active).

As to `CCOc1ccc(S(=O)(=O)Nc2cccc(C(=O)NCC3(N4CCCCC4)CCCCC3)c2)cc1`, the inhibition was 8.51% (active).

Regarding `C=CCn1c(SCC(=O)Nc2ccc(NC(C)=O)cc2)nc2sc(C)c(C)c2c1=O`, the inhibition was -0.94% (inactive).

`O=c1c2c(nc3cc(-c4cccc(Cl)c4)[nH]n13)CCCC2`: the inhibition was 22.3% (active).

As for `CCCc1cc(C(=O)Nc2ccc(C(=O)OC)cc2)cs1`, the inhibition was 3.03% (inactive).

In the case of `CCc1ccc2oc(-c3ccc(N)cc3)nc2c1`, the inhibition was 12.2% (active).

Consider `O=c1c2c(nc3n1CCCCC3)sc1c(O)cccc12`, for which the inhibition is 16.3% (active).

On to `CSCCC(NC(=O)c1ccco1)C(=O)Nc1cc(C)ccn1` (stereo unspecified), for which the inhibition is 12.7% (active).

In the case of `O=C(NCC1CCCO1)c1cc2c(s1)CCCC2` (stereo unspecified), the inhibition was 5.13% (active).

For `Cc1csc(SCC(=O)Nc2sccc2C#N)n1`, the inhibition is 16.1% (active).

Take `CC(C)c1ccc(Nc2ncccc2C#N)cc1`: the inhibition was 5.79% (active).

On to `COc1ccc(-c2cn3ccc(C)cc3n2)cc1`, for which the inhibition is 9.6% (active).

Regarding `CCN(c1ccccc1)S(=O)(=O)c1ccc(OCC(=O)N2CCCC2)cc1`, the inhibition was 0.88% (inactive).

Consider `CCOC(=O)c1c(S(=O)(=O)Nc2ccc(CN3CCC(C)CC3)cc2)c(C)n(C)c1C`, for which the inhibition is 4.2% (active).
